From ChEMBL document CHEMBL3433997, “St. Jude Leishmania screening dataset” (2016)
Values joined by “and” are separate entries in the source; they are usually repeats but may differ in a detail not shown here. Identical values can stand only once.

target: Solute carrier family 2, facilitated glucose transporter member 1 (Homo sapiens) (UniProt P11166); experiment: ST_JUDE_LEISH: Cytotoxicity at 2uM final concentration against transgenic Leishmania Mexicana promastigotes LmGLUT1 that are glucose transport deficient and complemented with the human glucose transporter GLUT1. Activity is measured by DNA content using SYBR green in vitro; format: functional
Sequence (P11166 whole entry): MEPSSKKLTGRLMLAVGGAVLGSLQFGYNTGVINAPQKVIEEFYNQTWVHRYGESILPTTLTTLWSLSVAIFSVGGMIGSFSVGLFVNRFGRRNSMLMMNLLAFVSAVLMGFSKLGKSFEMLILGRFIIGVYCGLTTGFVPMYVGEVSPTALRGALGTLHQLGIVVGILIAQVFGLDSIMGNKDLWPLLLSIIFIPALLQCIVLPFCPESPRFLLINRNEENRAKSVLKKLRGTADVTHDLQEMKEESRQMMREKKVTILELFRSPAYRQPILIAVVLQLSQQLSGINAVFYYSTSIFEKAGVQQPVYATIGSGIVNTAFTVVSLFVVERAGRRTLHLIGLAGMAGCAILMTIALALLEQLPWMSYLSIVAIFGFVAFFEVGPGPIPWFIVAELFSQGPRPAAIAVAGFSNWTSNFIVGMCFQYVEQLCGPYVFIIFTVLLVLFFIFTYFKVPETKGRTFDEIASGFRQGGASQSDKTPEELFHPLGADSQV

| SMILES | inhibition |
| --- | --- |
| COc1cc(C(=O)NC2CC(C)(C)N(C)C(C)(C)C2)ccc1-c1cc2cc(Cl)c(Cl)cc2[nH]1 | 1.97% |
| O=C1c2ccccc2-n2c1nc1ccccc1c2=O | -2.52% |
| CCC(C)NS(=O)(=O)c1ccc2nc(Nc3cccc(SC)c3)n(C(C)C(C)C)c2c1 (stereo not given) | 3.91% |
| C#CCN(Cc1ccc2[nH]c(N)nc(=O)c2c1)c1ccc(C(=O)N[C@@H](CCC(=O)O)C(=O)O)cc1 | 4.21% |
| COc1ccc2nccc([C@@H](O)CN3CCC(NC(=O)C(c4ccsc4)N4CCN(c5ccccc5OC)CC4)CC3)c2c1 (stereo not given in full) | 1.93% |
| COc1ccc(CN2CCCN(Cc3cccc(C(=O)Nc4ccc(C)c(F)c4)c3)CC2)cc1 | 0.27% |
| CCCCCCn1c(Sc2ccc(C#N)c([N+](=O)[O-])c2)nnc1-c1ccc(Cl)cc1 | 5.74% |
| Cc1nnsc1C(=O)Nc1ccc(-c2cccc(-c3nc4cc(F)ccc4[nH]3)c2)cc1 | 1.36% |
| O=C(NCc1ccccc1)c1ncn(CCCN2CCC(N3CCCC3)CC2)c1-c1ccc(Cl)c(Cl)c1 | -1.45% |
| CCC(=O)Nc1ccc(C(O)CN2CCC3(C=Cc4ccccc4O3)CC2)cc1 (stereo not given) | 3.61% |
| CCCCC([C@@H](Cc1ccc2ccccc2c1)C(=O)N[C@H](C(=O)NC)C(C)(C)C)N(O)C=O (stereo not given in full) | 0.96% |
| N#Cc1ccc(C=CC(=O)NC2CCC(CCN3CCc4ccc(-c5cnccn5)cc4CC3)CC2)cc1 (stereo not given) | 4.1% |
| CN(C)CCNC(=O)c1ccc2c(c1)n(C1CCN(S(=O)(=O)c3ccc(-c4ccccc4)cc3)CC1)c(=O)n2CC1CCCCC1 | -1.79% |
| C[C@H](NC(=O)C1CCCC1)C(=O)Nc1ccc(-c2ccc(-c3nc4cc(C(F)(F)F)ccc4[nH]3)cc2)cc1 | 2.17% |
| CC(=O)Nc1ccc(OCCCN(Cc2ccccc2C(F)(F)F)c2ccc(C(F)(F)F)c(C#N)c2)c(Cl)c1 | 6.79% |
| COc1ccc(-c2cc(C(=O)N[C@@H](Cc3ccccc3)C(=O)NCCN3CCCCC3)ccc2O)cc1 | 5.18% |
| CCc1ccc(-c2nc3cc(NC(=O)c4ccc([N+](=O)[O-])o4)ccc3o2)cc1 | 1.01% |
| O=C(Nc1ccc(Cn2ncc(N3CCCNCC3)c(Cl)c2=O)cc1)Nc1ccc(-c2ccccc2)cc1 | -0.52% and 1.84% |
| CCCCc1cc(NCc2ccncc2)nc(Nc2ccc(OC)cc2)n1 | 12.9% |
| COc1ccc(NC(=O)[C@H](CC(C)C)Nc2cc(C)nc(NCc3cccc(C)c3)n2)cc1 | 9.89% |

| SMILES | inhibition |
| --- | --- |
| COc1cc(OC)cc(-c2nn(-c3ccc([N+](=O)[O-])cc3Cl)c(=S)n2CC2CCCO2)c1 (stereo not given) | 3.14% |
| C#CCNCc1ccc(-c2ccc(-c3nc4cc(C(F)(F)F)ccc4[nH]3)s2)cc1 | 0.44% |
| CN(C)c1ccc(-c2ccc(C(=O)NC3CCN(Cc4cccc(C(F)(F)F)c4)CC3)s2)cc1 | 4.91% |
| Oc1ccc(CCNc2nc(NCc3ccccc3-c3ccc(C(F)(F)F)cc3)nc(NC3CCNCC3)n2)cc1 | 1.32% |
| Cc1cnc(N2CCN(CCCN3CCCC3)CC2)nc1Oc1ccc(-n2ccnc2)cc1 | 2.28% |
| CCCc1cc(NCC)nc(Nc2ccc(C)cc2)n1 | 23.6% |
| CC(C)c1cc2c(ccc3nc(N)nc(N)c32)o1 | 3.76% |
| CCCCNC(=O)C1CCCN(C(=O)c2ccc(O)c(-c3ccc(Cl)c(Cl)c3)c2)C1 (stereo not given) | 1.28% |
| CC1(C)NC(N)=NC(=N)N1OCCc1ccccc1 | 1.18% |
| Clc1ccc(Sc2cncnc2N2CCOCC2)cc1 | 3.31% |
| CN1c2ccc([N+](=O)[O-])cc2C(C)(C)C12C=Cc1cc(Br)cc([N+](=O)[O-])c1O2 (stereo not given) | 2.03% |
| O=C(/C=C/c1ccc(Cl)c(Cl)c1)NCCCCCN1CCCC(C(=O)Nc2ccc(Cl)c(Cl)c2)C1 (stereo not given) | -0.31% |
| COc1cc2nccc(Nc3cccc(Oc4ccccc4)c3)c2cc1OC | 12.8% |
| OC(CNc1ccnc(Nc2cccc(Cl)c2)n1)c1cccc(C(F)(F)F)c1 (stereo not given) | 14.4% |
| COc1ccc2c(=NN=C(C)c3ccccn3)cc(C)[nH]c2c1 | 5.68% |
| OC1CCCN(Cc2ccc(-c3ccc(-c4nc5ccccc5[nH]4)cc3)cc2)C1 (stereo not given) | 8.52% |
| FC(F)(F)c1ccccc1OCc1cc(-c2ccncc2)c(COc2ccccc2C(F)(F)F)cc1C1=CCNCC1 | 2.44% |
| CCCc1cccc(OC)c1OCCCON1C(N)=NC(N)=NC1(C)C | -2.03% |
| COc1cc(C(=O)NC2CCN(Cc3ccccc3)CC2)ccc1-c1nc2c(Cl)cc(C(F)(F)F)cc2[nH]1 | 5.51% |
| O=C(/C=C/c1ccc(Cl)c(Cl)c1)NCCCCCN1CCN(C(=O)Nc2ccc(Cl)c(C(F)(F)F)c2)CC1 | 2.17% |
